In paper PMC5540273 (PLoS ONE, 2017):

Assays:
Settings in all cases: concentration: 1 μM, replicates: in singlicate; n = 1
PIP5K2C = system: T1, PIP5K2C
T1 construct: gene PIP4K2C

PKAC-alpha = system: T2, PKAC-alpha
T2 construct: gene PRKACA

PKAC-beta = system: T3, PKAC-beta
T3 construct: gene PRKACB

PKMYT1 = system: PKMYT1
PKN1 = system: PKN1
PKN2 = system: PKN2
PLK1 = system: PLK1
PLK2 = system: PLK2
PLK3 = system: PLK3
PLK4 = system: PLK4
PRKCD = system: PRKCD
PRKCE = system: PRKCE
PRKCH = system: PRKCH
PRKCI = system: PRKCI
PRKCQ = system: PRKCQ
PRKD1 = system: PRKD1
PRKD2 = system: PRKD2
PRKD3 = system: PRKD3
PRKG1 = system: PRKG1
PRKG2 = system: PRKG2
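Note: KINOMEscan kinase panel screen.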

| SMILES | %Inh (PIP5K2C) [%] | %Inh (PKAC-alpha) [%] | %Inh (PKAC-beta) [%] | %Inh (PKMYT1) [%] | %Inh (PKN1) [%] | %Inh (PKN2) [%] | %Inh (PLK1) [%] | %Inh (PLK2) [%] | %Inh (PLK3) [%] | %Inh (PLK4) [%] | %Inh (PRKCD) [%] | %Inh (PRKCE) [%] | %Inh (PRKCH) [%] | %Inh (PRKCI) [%] | %Inh (PRKCQ) [%] | %Inh (PRKD1) [%] | %Inh (PRKD2) [%] | %Inh (PRKD3) [%] | %Inh (PRKG1) [%] | %Inh (PRKG2) [%] |
| --- | --- | --- | --- | --- | --- | --- | --- | --- | --- | --- | --- | --- | --- | --- | --- | --- | --- | --- | --- | --- |
| O=c1cc(N2CCOCC2)nc2n(Cc3cccc(Cl)c3)ccn12 [GSK2296823] | 0 | 0 | 0 | 11 | 34 | 0 | 5 | 0 | 0 | 0 | 0 | 8 | 0 | 22 | 0 | 0 | 0 | 15 | 0 | 0 |
| Clc1ccc(-c2cc(-c3c[nH]nc3-c3ccccn3)ccn2)cc1 [GW681251] | 39 | 0 | 0 | 7 | 0 | 0 | 0 | 0 | 0 | 4 | 0 | 26 | 4 | 0 | 0 | 56 | 31 | 25 | 0 | 10 |
| CN1CCC(n2cnc(-c3ccc(F)cc3)c2-c2ccnc(NC3CCNCC3)n2)CC1 [SB-229482] | 95.2 | 0 | 13 | 0 | 0 | 25 | 11 | 0 | 0 | 20 | 1 | 27 | 0 | 0 | 13 | 0 | 0 | 0 | 0 | 17 |
| COc1ccc(Nc2nccc(N3CCC(NC(=O)c4cccc(NC(C)=O)c4)C3)n2)cc1 (centres unmarked) [GSK1379732] | 57 | 0 | 12 | 3 | 0 | 0 | 15 | 6 | 0 | 0 | 8 | 16 | 17 | 5 | 25 | 13 | 20 | 11 | 2 | 11 |
| Nc1nc(-c2ccc3c(N)n[nH]c3c2)cc(N2CCC[C@@H](C(=O)Nc3ccccc3)C2)n1.O=C(O)C(F)(F)F.O=C(O)C(F)(F)F [GSK2288359] | 31 | 14 | 22 | 0 | 17 | 0 | 3 | 0 | 3 | 16 | 0 | 0 | 0 | 12 | 7 | 0 | 1 | 5 | 13 | 29 |
| Cn1ccc2ncnc(Oc3ccc(NC(=O)Nc4cccnc4)c(Cl)c3)c21 | 0 | 7 | 0 | 0 | 0 | 0 | 0 | 5 | 11 | 11 | 13 | 0 | 6 | 0 | 28 | 0 | 8 | 0 | 0 | 0 |
| Cl.Cl.c1ccc(-c2cc3ccncc3cc2OC2CCNCC2)cc1 [GSK1122999] | 6 | 0 | 9 | 14 | 0 | 19 | 5 | 0 | 0 | 9 | 33 | 82 | 86 | 21 | 21 | 15 | 7 | 0 | 0 | 0 |
| O=C(Nc1ccccc1)Nc1ccc(Oc2ccc3nccn3n2)cc1 | 25 | 0 | 55 | 8 | 6 | 4 | 3 | 0 | 15 | 0 | 10 | 0 | 0 | 19 | 0 | 24 | 6 | 0 | 13 | 0 |
| CS(=O)(=O)CCNCc1nc(-c2ccc3ncnc(Nc4ccc(OCc5cccc(F)c5)c(Cl)c4)c3c2)cs1.Cl [GW583340] | 24 | 0 | 0 | 0 | 0 | 0 | 0 | 0 | 0 | 3 | 0 | 0 | 0 | 13 | 0 | 0 | 2 | 3 | 0 | 0 |
| CCc1nc(-c2cccc(N(C)S(=O)(=O)c3ccccc3)c2)c(-c2ccnc(Nc3ccc(N4CCN(C(C)=O)CC4)nc3)n2)s1 [GSK1645895] | 63 | 0 | 0 | 1 | 34 | 0 | 7 | 0 | 0 | 8 | 0 | 0 | 0 | 0 | 15 | 3 | 12 | 9 | 0 | 0 |
